Source: PubChem
ssDAF12 agonist: activates DAF-12 receptor from parasite S. stercoralis. HEK293 ssDAF-12/GRIP1 lit1-tk-luc reporter, luminescence; % of 3 µM dafachronic acid response. activation, % at 6.8 µM. hit rate 1% among 370,000;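 active = activation above the mean over all tested compounds plus 3 SD, cut at about 0.9% in these data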;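 also: 0% = DMSO-only wells and 100% = 3 µM delta7-dafachronic acid wells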
DAX1 inh-1: NR0B1 (DAX1) inhibition | P51843 | HEK293 Gal4-DAX1 luciferase reporter, luminescence | inhibition, % at 6.75 µM | hit rate 0.99% among 340,000 | AID 504766;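 active = inhibition above the mean over all tested compounds plus 3 SD, cut at about 4.2% in these data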;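 also: 0% = DAX1-transfected cells with DMSO and 100% = empty-vector control cells with DMSO; inhibition shows as a rise in luminescence from relieved DAX1 repression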
Target sequence (P51843 207-470 limits assumed): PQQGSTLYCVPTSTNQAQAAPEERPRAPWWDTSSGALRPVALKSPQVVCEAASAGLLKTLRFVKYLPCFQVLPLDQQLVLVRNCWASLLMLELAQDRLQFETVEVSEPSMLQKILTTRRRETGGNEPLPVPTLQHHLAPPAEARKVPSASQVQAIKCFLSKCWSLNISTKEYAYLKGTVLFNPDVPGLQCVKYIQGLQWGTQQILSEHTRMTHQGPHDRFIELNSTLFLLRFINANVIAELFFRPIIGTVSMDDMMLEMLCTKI
hgDAF-12 ag: agonists of H. glycines DAF-12 nuclear receptor; AID 687014; hit rate 1.8% among 370,000; HEK293 GAL4-hgDAF12 UAS-luciferase reporter, agonist luminescence; normalized to butyrate control; activation, % at 6.8 µM;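 active = activation above a cutoff set at the mean of all screened compounds plus 3 SD, cut at about 10% in these data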;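 also: 0% = DMSO wells and 100% = sodium butyrate wells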
hcDAF12 agonist: activates DAF-12 receptor from parasite H. contortus; HEK293 hcDAF-12 lit1-tk-luc reporter, luminescence; 0% DMSO, 100% Δ7-dafachronic acid; activation, % at 6.8 µM; hit rate 1.4% among 370,000;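 active = activation above the mean of all tested compounds plus 3 SD, cut at about 5.5% in these data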;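 also: 100% = response to 3 µM Δ7-dafachronic acid high control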
DAX1 inh-2: blocks DAX1 repression of SF-1 activated StAR promoter. inhibition, % at 6.8 µM. AID 652010. hit rate 1.1% among 370,000. HEK293T StAR-luciferase reporter, SF-1/DAX-1 repression relief;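 active = inhibition above the mean over all tested compounds plus 3 SD, cut at about 3.6% in these data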;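 also: 0% = DAX-1 cells with DMSO and 100% = cells lacking DAX-1 with DMSO; higher inhibition means more luminescence from relief of DAX-1 repression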
Wee1 degr inh: inhibitors of human Wee1 degradation; hit rate 1.2% among 220,000; AID 1321; P30291; reporter increase, % at 5 µM; HeLa Luc-Wee1K328M stability, luciferase luminescence; 100% = proteasome inhibitor MG132 effect;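 active = activation above the mean of all tested compounds plus 3 SD, set per screening run, cut at about 8.8% in these data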;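 also: cells exposed to compound for 20 h before luminescence read; 0% = DMSO alone and 100% = MG132 at 30 µM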
LXR ag: LXR-beta agonism as hcDAF-12 counter-screen | 3,400 tested, under 10 active | shares compounds with hcDAF12 agonist | HEK293 Gal4-LXR tk-luc reporter, luminescence, 24 h; normalized: DMSO 0%, positive control 100% | activation, % at 6.8 µM | AID 743027;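 active = mean percent activation of the reporter above a cutoff set as the average over tested compounds plus their standard deviation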
Target sequence (P55055 whole entry, looked up, the tested form may be a part): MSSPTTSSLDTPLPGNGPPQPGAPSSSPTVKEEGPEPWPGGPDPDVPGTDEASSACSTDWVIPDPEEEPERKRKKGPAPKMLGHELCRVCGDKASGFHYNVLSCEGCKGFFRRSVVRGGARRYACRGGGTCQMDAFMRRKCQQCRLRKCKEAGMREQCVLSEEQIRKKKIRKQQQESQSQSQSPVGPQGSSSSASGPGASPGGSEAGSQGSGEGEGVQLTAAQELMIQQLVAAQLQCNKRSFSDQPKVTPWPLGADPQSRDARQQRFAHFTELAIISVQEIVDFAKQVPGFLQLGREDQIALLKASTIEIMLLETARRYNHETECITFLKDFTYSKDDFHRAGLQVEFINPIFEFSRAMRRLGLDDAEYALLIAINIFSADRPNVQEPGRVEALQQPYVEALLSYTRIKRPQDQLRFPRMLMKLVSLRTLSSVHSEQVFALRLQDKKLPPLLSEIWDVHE
hcDAF12 conf: hcDAF-12 agonism, confirmation assay | shares compounds with hcDAF12 agonist | HEK293 hcDAF-12 lit1-tk-luc reporter, luminescence; % of Δ7-dafachronic acid response | activation, % at 6.8 µM | hit rate 61% among 3,400 | AID 743032;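 active = mean activation across triplicate tests above the threshold derived from the earlier primary screen, cut at about 5.5% in these data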;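 also: 0% = DMSO only wells and 100% = 3 µM Δ7-dafachronic acid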
Active calls of the source: *; nt = no result shown. Only some compounds are listed: those with a hit (about 4.6% of all), similar ones and a draw of the others.

SMILES | ssDAF12 agonist | DAX1 inh-1 | hgDAF-12 ag | hcDAF12 agonist | DAX1 inh-2 | Wee1 degr inh | LXR ag | hcDAF12 conf
Cc1ccc(S(=O)(=O)NC(=O)C2(C)CCN2C(=O)C2CCCCC2)nc1 (centres undefined) | -0.6 | nt | 1.6 | 0.1 | -0.2 | nt | nt | nt
CC(C)(C)OC(=O)N(CCc1ccccc1)Cc1ccccc1OCc1ccc(NC(=O)C2CCCC2)cc1 | -1.3 | -0.3 | 1.3 | 0.0 | -1.0 | nt | nt | nt
O=C(Nc1ccc(F)cc1)C(c1cccc(F)c1)N1CCN(c2ccncc2)CC1 (centres undefined) | -1.1 | nt | 4.3 | -0.6 | 0.3 | nt | nt | nt
Cc1cc(C)cc(OCC(=O)Nc2ccc(-n3cnnn3)cc2)c1 | -1.5 | 0.4 | -2.1 | -1.7 | -1.4 | nt | nt | nt
CCCCOC(=O)Nc1ccc2c(C)cc(=O)oc2c1 | 0.1 | 2.2 | 9.8 | 2.7 | 3.3 | -2.0 | nt | nt
NC(=O)C1CC(=O)N(c2ccc(OCc3ccccc3Cl)cc2)C1 (centres undefined) | 0.0 | -1.0 | 5.6 | 7.3* | 0.4 | 0.1 | -0.1 | 0.4
Cc1ccc2nc(NC(=S)NC(=O)c3cccs3)sc2c1 | 0.9* | 2.4 | 11.2* | 7.2* | 1.3 | -1.0 | 1.2 | 15.4*
Cc1noc(C(=O)Nc2ccc3c(c2)OCO3)c1Cl | 0.7 | 2.0 | 7.9 | 6.7* | 2.8 | 0.7 | 0.3 | 5.5
CCCCn1nnnc1NCc1ccc(OC)c(OC)c1 | -1.7 | -1.9 | 0.4 | 8.5* | -0.7 | -1.3 | -0.2 | 1.2
COc1ccc(C(=O)Nc2ccc(NC(=O)c3ccco3)cc2)cc1 | -1.4 | 0.5 | -2.3 | -3.8 | -0.3 | nt | nt | nt
Cc1ccc(C(C)C)c(OCC(O)CN2CC(C)OC(C)C2)c1 (centres undefined) | -1.5 | -1.0 | -3.1 | -2.5 | -0.2 | -1.6 | nt | nt
CCOC(=O)[C@]12CCCCC/C=C\1N(Cc1ccc(OC)cc1)C(=O)[C@H]2CC(=O)NCCC(C)C | 0.3 | nt | -2.4 | -0.4 | 0.6 | nt | nt | nt
Cn1cc([N+](=O)[O-])c(C(=O)N/N=C\c2c[nH]c3ccccc23)n1 | 0.4 | 0.7 | -0.9 | 16.3* | 0.1 | -1.2 | -0.1 | 2.8
Cc1cscc1NC(=O)/C=C/C(=O)O | -0.2 | nt | 1.0 | 6.8* | 0.5 | 0.9 | -0.4 | 1.2
Cc1ccc2nc(-c3ccc(NC(=O)COC(=O)c4ccc([N+](=O)[O-])o4)cc3)sc2c1 | 1.3* | 1.8 | 22.9* | 7.4* | 4.0* | 7.3 | 1.7 | 8.8*
Fc1ccc(F)c(C2=NNC(=Nc3ccccc3F)SC2)c1 | 2.7* | 2.9 | 12.5* | 8.6* | 3.1 | 1.3 | 1.0 | 8.1*
COc1ccc(NC(=O)C2(C)Cc3c(-c4ccc5c(c4)OCO5)ccnc3O2)cn1 (centres undefined) | -0.2 | nt | 4.7 | 0.1 | -1.5 | nt | nt | nt
Cc1ccc(NC(=O)C2CC(=O)N(c3ccccc3Cl)C2)cc1S(=O)(=O)N1CCOCC1 (centres undefined) | -0.3 | -0.3 | -4.0 | -1.6 | -0.2 | nt | nt | nt
COc1ccc(CNS(=O)(=O)c2ccc3c(c2)CCN3C(=O)C2CCC2)cc1 | -0.1 | -0.1 | 0.6 | 0.3 | -1.9 | nt | nt | nt
CCOC(=O)c1sc(=NC(=O)c2cccs2)n(C)c1C | 2.5* | 1.4 | 16.5* | 7.8* | 3.0 | 2.7 | 2.3 | 22.9*
S=C(NCCN1CCOCC1)Nc1ccc(Br)cc1 | 0.2 | -0.8 | -1.2 | 6.9* | -0.1 | 2.3 | -0.3 | 0.9
c1ccc(-c2ccc(-c3ccccn3)nn2)nc1 | -0.5 | nt | 6.7 | 6.9* | 3.4 | -0.3 | 1.2 | 8.7*
CC(=O)N1C[C@@H](CO)[C@@H](N(C)C(=O)C(C)(C)C)C[C@H]1c1ccccc1 | -0.3 | nt | 2.9 | -0.5 | -0.3 | nt | nt | nt
CCOC(=O)c1[nH]c2ccc(Br)cc2c1NC(=O)CNC | 0.1 | 0.9 | 1.8 | 9.9* | -0.1 | -1.9 | -0.1 | 4.9
NS(=O)(=O)c1cc(C(=O)OCC(=O)Nc2ccc(Cl)cc2[N+](=O)[O-])ccc1Cl | -0.6 | 1.7 | 1.9 | 3.0 | -0.1 | 2.7 | nt | nt
SMILES | ssDAF12 agonist | DAX1 inh-1 | hgDAF-12 ag | hcDAF12 agonist | DAX1 inh-2 | Wee1 degr inh | LXR ag | hcDAF12 conf
CCC(C(=O)Nc1ccc(C(=O)O)cc1NC(=O)C(CC)c1ccccc1)c1ccccc1 (centres undefined) | -0.1 | 2.4 | -0.3 | 0.2 | -0.3 | nt | nt | nt
NNC(=O)COc1cccc(C(F)(F)F)c1 | -1.3 | -1.1 | 0.0 | 0.5 | 0.4 | 2.1 | nt | nt
Cc1cccc(N/C=C/c2onc(C)c2[N+](=O)[O-])c1 | 0.7 | 1.6 | 7.9 | 4.4 | 1.8 | 4.5 | nt | nt
CCN1C(=O)c2cccc3c(NC(=O)c4ccc(S(=O)(=O)N5CCOCC5)cc4)ccc1c23 | -1.6 | -0.5 | -0.4 | 0.7 | -1.8 | 0.9 | nt | nt
CCn1c(/C=C/c2c[nH]c3ccccc23)nc2ccccc2c1=O | 1.4* | 5.2* | 11.7* | 8.6* | 3.2 | 2.8 | 1.5 | 7.8*
N#Cc1ccsc1NC(=O)CSc1nnnn1-c1ccc(O)cc1 | 0.1 | 1.2 | 5.2 | 7.4* | 0.2 | -1.9 | 0.0 | 5.0
O=C(CSc1cccc[n+]1[O-])Nc1cc([N+](=O)[O-])ccc1Cl | -0.5 | 0.1 | 2.5 | -1.2 | -0.1 | 3.6 | nt | nt
CSc1nc(O)c(/C=C2\C=Nc3ccccc32)[nH]1 | 0.3 | 1.1 | 10.3 | 12.1* | 1.1 | 0.7 | 0.2 | 10.5*
Cc1cc(C)cc(NC(=S)Nc2ccccn2)c1 | 0.7 | 0.0 | 4.1 | 7.5* | 0.5 | 1.6 | 0.1 | 3.7
CCOC(=O)Cc1ccc(Nc2nc3cc(-c4ccccc4C)sc3c(=O)n2C)cc1 | -1.5 | nt | -1.0 | -1.5 | -1.7 | nt | nt | nt
Cc1ccc(C(=O)O)c(C(=O)Nc2nc3ccccc3s2)c1 | 0.1 | 0.8 | 2.9 | 2.7 | 0.8 | nt | nt | nt
Cc1ccc2sc(-c3ccc(NC(=O)CCN4C(=O)c5ccccc5C4=O)cc3)nc2c1 | 0.8 | nt | 8.8 | 10.0* | 2.3 | 2.5 | 1.9 | 9.0*
Fc1ccccc1N=C1NN=C(c2ccccc2)CS1 | 1.0* | 1.4 | 11.6* | 11.8* | 3.5 | -1.2 | 1.8 | 8.5*
CCN(C(=O)COC(=O)c1cc(Cl)ccc1OC)c1c(N)n(Cc2ccccc2)c(=O)[nH]c1=O | -0.6 | 0.6 | 1.1 | 0.0 | 0.0 | nt | nt | nt
CCCS(=O)(=O)Nc1c(C(=O)OC)[nH]c2ccccc12 | -0.8 | -1.0 | 1.1 | 10.4* | 0.2 | -2.0 | 0.1 | 3.7
Fc1cccc(Cc2c(-c3cccc(Br)c3)nc3c(Cl)cc(C(F)(F)F)cn23)c1 | -0.2 | nt | 0.7 | 6.6* | -0.3 | nt | 0.0 | 1.4
CCOC(=O)N1CCC(NC(=O)c2cc3c(-c4ccc(Cl)cc4)nn(C)c3s2)CC1 | 0.2 | 0.3 | 0.3 | 7.8* | 1.1 | -0.2 | -0.4 | 0.5
O[C@H]1CN(Cc2cccs2)[C@@H](c2ccccc2)C[C@@H]1n1cc(C2CC2)nn1 | -0.7 | -0.1 | 1.9 | -0.7 | 1.3 | nt | nt | nt
COc1cccc(-c2nnc(N)o2)c1 | -1.0 | 0.0 | 0.9 | 1.0 | 0.7 | 1.8 | nt | nt
Fc1ccc(-c2nc3c(Cl)cc(C(F)(F)F)cn3c2Cl)cc1 | 0.5 | 7.9* | 5.8 | 9.6* | 0.7 | -2.0 | 0.7 | 8.7*
